Calls of active or inactive are those of the source. Entries that show only a call come without a potency. Unless noted, the call rests on the fitted dose curve; in most records, active means well fitted curve in the direction sought with a large enough effect in the repeat runs; inconclusive means weak or mixed curves; inactive means no such curve, though single readings can be large; an effect the other way counts as inactive or inconclusive. Positions of bridges follow the written chain, without caps; N, C: chain ends. Non-standard residues stand in square brackets, D forms with d. Residues, ends and D or L forms follow the SMILES beside them. Orn = NCCC[C@H](N)C(=O)O; Mpa = O=C(O)CCS
Columns and labels:
[1] = qHTS assay to identify small molecule antagonists of the glucocorticoid receptor (GR) signaling pathway - cell viability counter screen (AID 720693); further: nearly all actives have a fitted effect of over 55% in size; further: potency means the concentration at half of the fitted maximal effect
[2] = qHTS assay for identifying genotoxic compounds that show differential cytotoxicity against isogenic chicken DT40 cell lines with known DNA damage response pathways - wild type cell line (AID 743012); further: nearly all actives have a fitted effect of over 60% in size; further: potency means the concentration at half of the fitted maximal effect
Procedure, shortened: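 Parental DNA repair-proficient DT40 cells, 300 per well, were pre-incubated ~0.5 h at 37 C/5% CO2, pin-dosed with compounds in DMSO, then incubated 40 h. Viability was read as CellTiter-Glo luminescence after 30 min at room temperature.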

[3] = qHTS assay for identifying genotoxic compounds that show differential cytotoxicity against isogenic chicken DT40 cell lines with known DNA damage response pathways - Rev3 mutant cell line (AID 743014); further: nearly all actives have a fitted effect of over 55% in size; further: potency means the concentration at half of the fitted maximal effect
[4] = qHTS assay for identifying genotoxic compounds that show differential cytotoxicity against isogenic chicken DT40 cell lines with known DNA damage response pathways - Rad54/Ku70 mutant cell line (AID 743015); further: nearly all actives have a fitted effect of over 60% in size; further: potency means the concentration at half of the fitted maximal effect
[5] = qHTS assay to identify small molecule antagonists of the androgen receptor (AR) signaling pathway - cell viability counter screen (AID 743033; further: nearly all actives have a fitted effect of over 45% in size; further: potency means the concentration at half of the fitted maximal effect)
[6] = target: Androgen receptor (Homo sapiens) (UniProt P10275); test: qHTS assay to identify small molecule antagonists of the androgen receptor (AR) signaling pathway (AID 743035; active means well fitted inhibition curve with a large enough effect in the signal ratio in the repeat runs, not every such curve was filed as active; inconclusive means weak or mixed curves, or effect the other way; inactive means no such curve, though single readings can be large or run the other way; the % refers to the signal ratio; further: potency means the concentration at half of the fitted maximal effect)
Procedure, shortened: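 HEK293 cells stably carrying a UAS-driven beta-lactamase reporter (AR-UAS-bla GripTite) were plated for 4 h at 37C, then given compound and the agonist R1881 and incubated 16 h. Reporter activity was read by LiveBLAzer B/G FRET fluorescence after 2 h at room temperature.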

[7] = target: Androgen receptor (Homo sapiens) (UniProt P10275); test: qHTS assay to identify small molecule agonists of the androgen receptor (AR) signaling pathway (AID 743036; active means well fitted activation curve with a large enough effect in the signal ratio in the repeat runs, with a control signal flat, not every such curve was filed as active; inconclusive means weak or mixed curves, or effect the other way; inactive means no such curve, though single readings can be large or run the other way; the % refers to the signal ratio; further: potency means the concentration at half of the fitted maximal effect)
Procedure, shortened: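 Fluorescence from a beta-lactamase FRET substrate served as read-out in AR-UAS-bla GripTite HEK293 cells. Cells were treated with DMSO-dissolved compounds for 16 h at 37C, then with LiveBLAzer B/G substrate for 2 h at room temperature.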

[8] = target: Androgen receptor (Homo sapiens) (UniProt P10275); test: qHTS assay to identify small molecule agonists of the androgen receptor (AR) signaling pathway using the MDA cell line (AID 743040; further: nearly all actives have a fitted effect of over 20% in size; further: potency means the concentration at half of the fitted maximal effect)
Procedure, shortened: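 Cells plated, 5 h at 37C/0% CO2; compound or DMSO pinned; 16 h at 37C; ONE-Glo added; luminescence measured after 30 min at room temperature. Reporter line: MDA-kb2 with MMTV-luciferase responsive to AR and GR.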

[9] = qHTS assay to identify small molecule antagonists of the androgen receptor (AR) signaling pathway using the MDA cell line - cell viability counter screen (AID 743041; further: nearly all actives have a fitted effect of over 45% in size)
Procedure, shortened: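 Cells were plated at 3,000 per well and left 5 h. Compounds in DMSO were then pinned in, followed by R1881. After 16 h at 37C, CellTiter-Fluor fluorescence gave viability.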

[10] = target: Androgen receptor (Homo sapiens) (UniProt P10275); test: qHTS assay to identify small molecule antagonists of the androgen receptor (AR) signaling pathway using the MDA cell line (AID 743042; further: nearly all actives have a fitted effect of over 55% in size; further: potency means the concentration at half of the fitted maximal effect)
Procedure, shortened: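 Antagonist mode: compounds plus R1881 agonist added to MDA-kb2 AR-luc cells, incubated 16 h at 37C. Luciferase reporter luminescence quantified, with multiplexed CellTiter-Fluor readout for cell viability.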

[11] = target: Estrogen receptor (Homo sapiens) (UniProt P03372); test: qHTS assay to identify small molecule antagonists of the estrogen receptor alpha (ER-alpha) signaling pathway (AID 743069; active means well fitted curve in the direction sought with a large enough effect in the signal ratio in the repeat runs, not every such curve was filed as active; inconclusive means weak or mixed curves, or effect the other way; inactive means no such curve, though single readings can be large or run the other way; the % refers to the signal ratio)
Procedure, shortened: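 ER-alpha-UAS-bla GripTite HEK293 line; 2% charcoal-stripped FBS overnight; plated, 4 hr 37C/5% CO2; cpd in DMSO + 17beta-estradiol, 18 hr 37C; LiveBLAzer B/G FRET substrate 2 hr RT; fluorescence intensity.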

[12] = qHTS assay to identify small molecule antagonists of the estrogen receptor alpha (ER-alpha) signaling pathway - cell viability counter screen (AID 743074; calls by dose curve;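 further: HEK293 cells carrying ER-alpha-UAS-bla reporter stimulated with 17beta-estradiol; nearly all actives have a fitted effect of over 45% in size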)
[13] = target: Estrogen receptor (Homo sapiens) (UniProt P03372); test: qHTS assay to identify small molecule agonists of the estrogen receptor alpha (ER-alpha) signaling pathway (AID 743075; calls by dose curve; further: potency means the concentration at half of the fitted maximal effect)
[14] = target: Estrogen receptor (Homo sapiens) (UniProt P03372); test: qHTS assay to identify small molecule agonists of the estrogen receptor alpha (ER-alpha) signaling pathway using the BG1 cell line (AID 743079); settings: BG1Luc4E2 cells, ERE-luciferase agonist, 22 h; activation: at 70.3 µM (top of the series); further: nearly all actives have a fitted effect of over 20% in size; further: potency means the concentration at half of the fitted maximal effect
[15] = qHTS assay to identify small molecule antagonists of the estrogen receptor alpha (ER-alpha) signaling pathway using the BG1 cell line (AID 743080; calls by dose curve;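 further: BG1 cells stimulated with 17beta-estradiol alongside compound; nearly all actives have a fitted effect of over 25% in size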)
Procedure, shortened: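 Readout is ONE-Glo luminescence, taken 30 min at room temperature after reagent addition, preceded by a CellTiter-Fluor viability read; BG1-Luc-4E2 cells had received compound and 17beta-estradiol for 21.5 h at 37 C.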

[16] = qHTS assay to identify small molecule antagonists of the estrogen receptor alpha (ER-alpha) signaling pathway using the BG1 cell line - cell viability counter screen (AID 743081);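 further: compound given together with 17beta-estradiol as the ER stimulus; nearly all actives have a fitted effect of over 45% in size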
[17] = target: Aromatase (Homo sapiens) (UniProt P11511); test: qHTS assay to identify aromatase inhibitors (AID 743083); further: nearly all actives have a fitted effect of over 55% in size; further: potency means the concentration at half of the fitted maximal effect
[18] = qHTS assay to identify small molecule antagonists of the thyroid receptor (TR) signaling pathway - cell viability counter screen (AID 743064); further: nearly all actives have a fitted effect of over 50% in size
Procedure, shortened: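 Fluorescence from CellTiter-Fluor, added after 23.5 h exposure at 37 °C, reported viability of GH3.TRE-Luc cells co-treated with compound and 1 nM T3. Measured in the same wells as the luciferase TR readout.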

[19] = qHTS assay to identify small molecule antagonists of the thyroid receptor (TR) signaling pathway (AID 743065); further: nearly all actives have a fitted effect of over 55% in size; further: potency means the concentration at half of the fitted maximal effect
Procedure, shortened: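 Antagonism measured as loss of luciferase signal in GH3 cells stably carrying a TRE-luciferase reporter, co-treated with compound and T3 (1 nM final) for 23.5 h at 37 C. Viability was read in the same well by CellTiter-Fluor.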

[20] = test system: thyroid hormone receptor (rat, GH3 cells); test: qHTS assay to identify small molecule agonists of the thyroid receptor (TR) signaling pathway (AID 743066; calls by dose curve)

Chain of Estrogen receptor (Homo sapiens) (P03372 whole entry, looked up): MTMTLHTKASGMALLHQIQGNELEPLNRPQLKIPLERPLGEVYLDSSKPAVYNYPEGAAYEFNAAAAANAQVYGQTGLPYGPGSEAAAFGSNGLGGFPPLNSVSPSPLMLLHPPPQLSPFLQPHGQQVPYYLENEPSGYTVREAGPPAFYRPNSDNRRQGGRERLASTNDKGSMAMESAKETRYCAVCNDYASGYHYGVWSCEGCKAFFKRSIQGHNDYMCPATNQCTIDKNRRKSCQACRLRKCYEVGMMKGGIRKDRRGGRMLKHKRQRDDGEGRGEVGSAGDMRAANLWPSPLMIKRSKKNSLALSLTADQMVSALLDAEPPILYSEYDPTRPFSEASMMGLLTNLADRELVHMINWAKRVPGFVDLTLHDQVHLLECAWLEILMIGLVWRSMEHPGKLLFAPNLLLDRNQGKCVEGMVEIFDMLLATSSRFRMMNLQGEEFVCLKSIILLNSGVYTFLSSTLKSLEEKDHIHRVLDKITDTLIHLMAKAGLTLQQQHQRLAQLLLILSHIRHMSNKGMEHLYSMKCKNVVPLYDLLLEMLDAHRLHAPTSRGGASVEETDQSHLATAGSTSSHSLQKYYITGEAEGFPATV
Chain of Aromatase (Homo sapiens) (P11511 whole entry, looked up): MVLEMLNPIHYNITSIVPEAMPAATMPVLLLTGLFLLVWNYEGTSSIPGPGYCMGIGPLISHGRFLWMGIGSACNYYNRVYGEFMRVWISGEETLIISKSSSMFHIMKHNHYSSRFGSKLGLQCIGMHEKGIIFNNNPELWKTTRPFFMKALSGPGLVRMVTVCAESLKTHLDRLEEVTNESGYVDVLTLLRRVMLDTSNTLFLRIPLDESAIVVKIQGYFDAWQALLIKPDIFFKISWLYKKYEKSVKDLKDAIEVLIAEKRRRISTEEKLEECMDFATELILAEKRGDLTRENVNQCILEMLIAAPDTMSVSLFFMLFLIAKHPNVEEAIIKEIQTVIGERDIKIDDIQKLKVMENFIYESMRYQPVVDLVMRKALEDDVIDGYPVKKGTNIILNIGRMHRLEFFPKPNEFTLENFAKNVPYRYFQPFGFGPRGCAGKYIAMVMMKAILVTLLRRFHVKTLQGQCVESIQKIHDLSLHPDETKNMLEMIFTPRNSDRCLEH
Chain of Androgen receptor (Homo sapiens) (P10275 whole entry, looked up): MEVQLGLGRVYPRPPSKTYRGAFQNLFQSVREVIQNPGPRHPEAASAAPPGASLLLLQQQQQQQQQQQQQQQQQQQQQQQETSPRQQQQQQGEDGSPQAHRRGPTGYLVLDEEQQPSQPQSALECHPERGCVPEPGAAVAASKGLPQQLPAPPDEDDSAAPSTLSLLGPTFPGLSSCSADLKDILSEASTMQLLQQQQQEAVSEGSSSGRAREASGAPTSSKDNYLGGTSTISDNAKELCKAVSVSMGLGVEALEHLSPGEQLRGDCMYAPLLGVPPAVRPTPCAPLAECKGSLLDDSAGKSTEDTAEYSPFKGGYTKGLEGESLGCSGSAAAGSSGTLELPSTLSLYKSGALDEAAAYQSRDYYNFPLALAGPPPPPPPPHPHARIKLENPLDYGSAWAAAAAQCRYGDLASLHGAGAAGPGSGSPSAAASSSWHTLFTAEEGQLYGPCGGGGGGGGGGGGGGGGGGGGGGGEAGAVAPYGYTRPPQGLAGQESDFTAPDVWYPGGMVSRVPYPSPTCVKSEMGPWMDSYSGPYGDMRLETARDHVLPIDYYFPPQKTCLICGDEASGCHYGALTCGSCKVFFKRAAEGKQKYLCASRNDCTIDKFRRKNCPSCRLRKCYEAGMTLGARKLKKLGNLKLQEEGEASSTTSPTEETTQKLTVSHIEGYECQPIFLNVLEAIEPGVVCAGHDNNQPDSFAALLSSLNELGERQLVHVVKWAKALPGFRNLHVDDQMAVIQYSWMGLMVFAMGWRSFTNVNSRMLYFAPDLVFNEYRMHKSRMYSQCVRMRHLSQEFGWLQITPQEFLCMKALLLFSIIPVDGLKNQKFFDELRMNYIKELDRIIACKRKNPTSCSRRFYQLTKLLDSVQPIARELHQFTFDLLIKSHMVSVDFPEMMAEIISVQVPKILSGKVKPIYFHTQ

| Structure (SMILES) | Potency [1] | Potency [2] | Potency [3] | Potency [4] | Potency [5] | Potency [6] | Potency [7] | Potency [8] | Potency [9] | Potency [10] | Potency [11] | Potency [12] | Potency [13] | Potency [14] | Potency [15] | Potency [16] | Potency [17] | Potency [18] | Potency [19] | Potency [20] |
| --- | --- | --- | --- | --- | --- | --- | --- | --- | --- | --- | --- | --- | --- | --- | --- | --- | --- | --- | --- | --- |
| CCC(CN)CC(C)CCNCC(O)CNCC(C)CC(CC)CN (configuration not stated) | inactive | inactive | inactive | inactive | inactive | inactive | inactive | inactive | inactive | inactive | inactive | inactive | inactive | inactive | inactive | inactive | inactive |  |  |  |
| O=C(O)c1nc(=O)[nH]c(=O)[nH]1 | inactive | inactive | inactive | inactive | inactive | inactive | inactive | inactive | inactive | inactive |  | inactive |  |  |  | inactive | inactive | inactive | inactive | inactive |
| CCCCCCCCCCCCCCCCCC(=O)OC[C@@H](O)[C@H]1OC[C@H](O)[C@H]1O | inactive | inactive | inactive | inactive | inactive | inactive | inactive | inactive | inactive | inactive |  | inactive |  |  |  | inactive | inactive | inactive | inactive | inactive |
| CC1(C)S[C@@H]2[C@H](NC(=O)C3(N)CCCCC3)C(=O)N2[C@H]1C(=O)O | inactive | inactive | inactive | inactive | inactive | inactive | inactive | inactive | inactive | inactive |  | inactive |  |  |  | inactive | inactive | inactive | inactive | inactive |
| CCOC(=O)CCC(=O)O[C@H]1[C@H](O[C@@H]2[C@@H](C)[C@H](O[C@H]3C[C@@](C)(OC)[C@@H](O)[C@H](C)O3)[C@@H](C)C(=O)O[C@H](CC)[C@@](C)(O)[C@H](O)[C@@H](C)C(=O)[C@H](C)C[C@@]2(C)O)O[C@H](C)C[C@@H]1N(C)C | inactive | inactive | inactive | inactive | inactive | inactive | inactive | inactive | inactive | inactive | inactive | inactive | inactive | inactive | inactive |  | inactive |  |  |  |
| CC(C)CCC[C@@H](C)[C@H]1CC(=O)C2=C3CC[C@H]4C[C@@H](O)CC[C@]4(C)[C@H]3CC[C@@]21C | inactive | 596 nM (active) | 298 nM (active) | 841 nM (active) | inactive | inactive | inactive | inactive | inactive | inactive | inactive |  | inactive | inactive | inactive | inactive | inactive | inactive |  | inactive |
| Oc1cc(O)cc(O)c1 | inactive | inactive | inactive | inactive | inactive | inactive |  | inactive | inactive | inactive |  | inactive |  |  |  | inactive | inactive |  |  | inactive |
| CCCCCCCCCCCCCC[n+]1ccc(C)cc1 | 21300 nM (active) | 188 nM (active) | 335 nM (active) | 266 nM (active) | 6010 nM (active) | 9520 nM (active) | inactive | inactive |  | 5960 nM (active) |  |  | inactive |  |  |  | 8410 nM (active) |  | 4730 nM (active) |  |
| CC(=O)O[C@H]1C(=O)[C@@]2(C)[C@H]([C@H](OC(=O)c3ccccc3)[C@]3(O)C[C@H](OC(=O)[C@H](O)[C@@H](NC(=O)c4ccccc4)c4ccccc4)C(C)=C1C3(C)C)[C@]1(OC(C)=O)CO[C@@H]1C[C@@H]2O | inactive | 10.6 nM (active) | 9.4 nM (active) | 13.3 nM (active) | 952 nM (active) | 16.9 nM (active) |  | inactive | inactive | inactive |  | inactive | inactive |  |  |  | inactive |  | 133 nM (active) | inactive |
| CCOc1ccc(C[C@H]2NC(=O)CCSSC[C@@H](C(=O)N3CCC[C@H]3C(=O)N[C@@H](CCCN)C(=O)NCC(N)=O)NC(=O)[C@H](CC(N)=O)NC(=O)[C@H]([C@@H](C)O)NC(=O)[C@H]([C@@H](C)CC)NC2=O)cc1 ([Mpa][dY](Et)ITNCP[Orn]G-NH2; disulfide 1-6) | inactive | inactive | inactive | inactive | inactive | inactive | inactive | inactive | inactive | inactive | inactive | inactive | inactive | inactive | inactive | inactive | inactive | inactive | inactive | inactive |
| C#C[C@]1(O)CC[C@H]2[C@@H]3CCC4=C/C(=N/O)CC[C@@H]4[C@H]3CC[C@@]21CC | inactive | 16800 nM (active) | 23700 nM (active) | 21100 nM (active) | inactive | 26800 nM (active) | 4250 nM (active) | 33.5 nM (active) |  |  |  | inactive | 151 nM [inconclusive] (active) | 42.2 nM (active) |  | inactive | 23700 nM (active) |  | 11900 nM (active) |  |
| CCOC(=O)COc1ccc2c(C)c(CCN(CC)CC)c(=O)oc2c1 | inactive | inactive | inactive | inactive | inactive | inactive | inactive | inactive | inactive | inactive | inactive |  | inactive | inactive | inactive | inactive | inactive |  | inactive | inactive |
| O=P(O)(O)OC(Cn1cncn1)(Cn1cncn1)c1ccc(F)cc1F | inactive | inactive | inactive | inactive | inactive | inactive |  | inactive |  | inactive | inactive | inactive | inactive | inactive | inactive |  | inactive | inactive | inactive | inactive |
